High-throughput results: PubChem, ICCB-Longwood Screening Facility, Harvard Medical School
The full list was thinned out, with hits kept by preference.
Sa helicase inh: S. aureus DNA helicase inhibition; purified S. aureus helicase, fluorescence unwinding assay; inhibition, % (concentration not given with the values); 120,000 tested, 0.05% active; in the data active means inhibition above about 25%, passing the limit was not always enough;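 further: 0% = mean of negative control wells and 100% = mean of positive control wells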
Sa growth 42C: blocks Staphylococcus aureus growth; S. aureus RN4220 growth, OD600, 20 h, 42 °C; stronger effect = lower value; relative growth, % (test concentration not listed); 170,000 tested, 0.53% active; AID 720641;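 active means relative growth at most 50% at the other temperature and 20+ points below 30 °C, or under 10% at both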
Numbers without * were called inactive; . = no result shown.

SMILES	Sa helicase inh	Sa growth 42C
O=C1CN(C(=O)CCC(=O)c2ccc(Br)cc2)CCN1	-7	95
CS(=O)c1nc(-c2ccccc2)cc(C(F)(F)F)n1 (stereo not given)	7	-0.2*
CCNc1nc(SCC(=O)NC(=O)NCc2ccccc2)nc2sc3c(c12)CCN(C)C3	.	83
Cc1ccc(NC(=O)c2nc(S(=O)(=O)Cc3ccc(F)cc3)ncc2Cl)cc1C	.	101.3
CCc1c(C)sc2c1CCN(Cc1ccc(F)cc1)C2c1ccccc1 (stereo not given)	.	-1.1*
Cc1nn(C)c(C)c1Sc1ccc(Br)cc1	-16	88
CCn1c(SCc2cc(=O)oc3cc(O)ccc23)nc2ccccc21	-1	93
O=S(=O)(Nc1cc(Sc2ncn[nH]2)c(O)c2ccccc12)c1cccs1	11	109
O=C(N/N=C/c1ccccc1)c1cc(-c2ccccc2)n[nH]1	16	94
c1cc2cc(C3=NCCN3)ccc2cc1C1=NCCN1	46*	100
O=c1cc(-c2ccc3ccccc3c2)[nH][nH]1	14	108
Cc1cc(Br)ccc1NC(=O)c1ccccn1	6	106
COc1ccc(OC)c(/C=N\NC(=O)C2C(=O)NCC2c2ccccc2)c1 (stereo not given)	5	77
C/C(=N\NC(=O)c1cc(Br)ccc1O)c1ccccn1	4	3.1*
COc1ccc(-c2cc(C(F)(F)F)nc(S(C)(=O)=O)n2)cc1	.	28.4*
CC(=O)Nc1nonc1Nc1cc(C)nn1-c1ccccc1	-1	105
Cc1nn(CO)c(C)c1Sc1ccc(Br)cc1	5	18*
C/C=C\C1=C(C(=O)O)N2C(=O)C(NC(=O)C(N)c3ccc(O)cc3)C2SC1 (stereo not given)	.	1.2*
C[C@H]1c2cccc(O)c2C(O)=C2C(=O)[C@]3(O)C(O)=C(C(N)=O)C(=O)[C@@H](N(C)C)[C@@H]3[C@@H](O)[C@@H]21	.	-0.6*
CCOc1ccc(S(=O)(=O)/N=C2/C=C(Sc3ncn[nH]3)C(=O)c3ccccc32)cc1	-106	22
COc1ccc(/C=C(\C#N)c2ccc(OC)cc2)cc1	.	133.3
O=C(Nc1ccccc1C(=O)OCc1c(F)cccc1Cl)c1ccco1	5	60
CCN1CCN(CCCNC(=O)c2cc3c(=O)[nH]c4ccc(C)cc4c3s2)CC1	9	104
CCCS(=O)(=O)c1ncc(Cl)c(C(=O)N(Cc2ccccc2)Cc2ccco2)n1	.	1.2*
CC(c1ccc(F)cc1)N1CCCC1 (stereo not given)	-13	89
SMILES	Sa helicase inh	Sa growth 42C
COc1cc2ccc3c(CCN(C)C)cc(OC)c(OC)c3c2cc1OC	10	89
NCCN1C(=O)S/C(=C\c2ccc(Cl)c(Cl)c2)C1=O	3	-0.6*
CCOC(=O)C(C#N)c1c(F)c(F)c(Br)c(F)c1F (stereo not given)	-4	-1.0*
COc1ccc(CCC(O)C2(O)CCCCC2)cc1 (stereo not given)	15	91
COC(=O)c1cc2c(ccn2C)n1CC(=O)N(C1CCCCC1)C1CCCCC1	-2	94
COC(=O)c1ccc(OC(=O)c2ccc3c(c2)OCCO3)cc1	-5	98
O=C1C(Sc2ncn[nH]2)=C/C(=N/S(=O)(=O)c2cccs2)c2ccccc21	-11	1.4*
CCCN1C(=O)C(O)(C2COC(C)(C)CC2=O)c2cc(C)ccc21 (stereo not given)	3	93
COc1cc(/C=N/NC(=O)c2cc(-c3cccn3C)n[nH]2)cc(OC)c1OC	32	-0.2*
O=C1S/C(=C\c2ccc(Cl)cc2)C(=O)N1Cc1ccccc1	14	98
CN(C)c1ccc(C2=CC=CC(=C3C=CC(=[N+](C)C)C=C3)O2)cc1	74*	2.5*
O=c1c(-c2ccccn2)coc2cc(O)ccc12	-1	.
Cc1ccc(-c2cc(C(F)F)nc(NCc3ccco3)n2)cc1	19	106
O=C(NCc1cccnc1)c1cccc2sc(N3CCCc4ccccc43)nc12	11	130
Clc1nc2c(Cl)cccc2s1	0	82
CCC1(CO)CSC(Nc2ccc(Cl)cc2)=N1 (stereo not given)	11	91
Cc1ccc2oc(-c3ccccc3)cc(=NCCO)c2c1	44.0*	102.8
Cc1c(C(=O)NCCCN2CCOCC2)cc(-c2ccccc2)n1-c1ccccc1	.	100.9
O=S(=O)(NC1CCCCC1n1cc(-c2ccccc2)nn1)c1ccccc1 (stereo not given)	21	.
CN[C@@H]1[C@@H](O[C@H]2O[C@H](CO)[C@@H](N)[C@H](O)[C@H]2O)O[C@H]2C[C@@H](N)[C@H](O[C@H]3[C@H](O)[C@@H](O)[C@H](N)C[C@@H]3N)O[C@@H]2[C@@H]1O	.	99
COc1ccc(CCNC(=O)c2cc3sc(C)cc3n2C)cc1OC	3	82
CCOC(=O)c1ccc(NC(=O)NC2CC3CCC(C2)N3C(=S)NCc2ccco2)cc1 (stereo not given)	10	109
Cc1ccc(-c2cc(C(F)F)nc(S(C)(=O)=O)n2)cc1	3	36*
O=C1c2sc3nc4ccccc4n3c2C(=O)N1c1cc(Cl)ccc1Cl	-46	92
FC(F)(F)c1cc(-c2ccccc2)nc(N2CCCC2)n1	3	102
SMILES	Sa helicase inh	Sa growth 42C
O=C(NC1CCN(C(=O)c2c(Cl)cccc2Cl)CC1)C1CCCCC1	.	118
CCN(CC)S(=O)(=O)c1cccc(-c2nn(CN(CCC#N)Cc3cccnc3)c(=S)n2CC(C)C)c1	7	116
Nn1c(SCc2cc(=O)oc3cc(O)c(O)cc23)nnc1-c1ccncc1	25	68
CN(C)S(=O)(=O)c1cccc(C(=O)N=c2sc3ccccc3n2C)c1	-10	102
C[C@@H](O)[C@H]1C(=O)N2C(C(=O)O)=C(S[C@@H]3CN[C@H](C(=O)N(C)C)C3)[C@H](C)[C@H]12	.	-0.5*
O=C(Nc1ccc(Cl)c(Cl)c1)OCc1cccnc1	11	8.0*
COc1ccccc1OCc1ccc(C(=O)NCc2ccncc2)o1	3	103
O=c1oc(-c2ccco2)ns1	.	108
COc1cccc(NC(=O)NCc2noc3ccccc23)c1	-17	93
COc1cccc2c1NC(C)(C)C=C2C	13	86
CCOc1ccc(N2C(=O)CC(NCCNC(=O)c3ccc(Cl)cc3)C2=O)cc1 (stereo not given)	-13	83
Cn1c(SCc2cc(=O)oc3cc(O)c(O)cc23)nc2ccccc21	67*	71
CCN1C(=O)SC(CC(=O)O)C1=O (stereo not given)	17	110
CN1/C(=C\C(=O)CN2C(=O)NC3(CCc4ccccc43)C2=O)C(C)(C)c2ccccc21 (stereo not given)	-19	-0.9*
Cc1cc(Nc2ccc(Cl)cc2C)nc(-n2nc(C)cc2C)n1	.	18
COc1ccc(CCN=C=S)cc1	23	9.0*
CCCCOc1ccc(C(=O)N2CCCCC2CCN2CCOCC2)cc1 (stereo not given)	.	100.0
CC(=O)OCCNc1ccc2noc3c2c1C(=O)c1ccccc1-3	-95	76
O=C1C(Sc2ncn[nH]2)=C/C(=N/S(=O)(=O)c2ccc(F)cc2)c2ccccc21	-15	1.1*
CCCOC(=O)Nc1ccc(Cl)cc1C(=O)c1ccccc1	8	95
CN1/C(=C\C(=O)CN2C(=O)NC3(CCCCC3)C2=O)C(C)(C)c2ccccc21	-2	89
c1coc(C2=NCCN2)c1	9	87
